Screening data deposited in PubChem BioAssay by several laboratories.
MITF act: activators of MITF-driven TRPM1 promoter reporter, primary screen, cell-based, SK-MEL-5, luciferase, single point; SK-MEL-5 TRPM1-promoter luciferase, 24 h; % of positive control, neutral wells = 0; activation, % at 12.5 µM; 0.75% of 300,000 active;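 active = mean activation of at least 80% with every replicate also reaching 80%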
GAA850 FXN act: FXN promoter activators, primary screen, cell-based, luciferase luminescence, HEK293 lucGAA850; activation, % at 6 µM; HEK293 lucGAA850 FXN promoter luciferase reporter, 24 h; percent of 10 µM SAHA response; 0.56% of 360,000 active; AID 540364, 2011;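 active = activation above the average of all compounds screened plus 3 SD, cutoff fixed separately per campaign, cut at about 7.5% in these data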
Wnt bcat act: Wnt/beta-catenin pathway activators, primary screen, cell-based, plate reader, single point; Wnt/beta-catenin reporter cell assay, activator; activation, % at 9.35 µM; AID 743398, 2014; 1.2% of 300,000 active; in the data active = activation above about 30%, passing the limit was not always enough
esBAF inh: Bmi1 luciferase reporter increase in mESCs, primary screen, esBAF inhibitor project, mouse ES cells, Bmi1 luciferase knock-in, single point; 24 h; 100% = twice the neutral-well signal; reporter increase, % at 12.5 µM; 2% of 350,000 active; AID 602393, 2012; in the data active = activation above about 40%;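 note: a rise in the Bmi1 reporter signal indicates esBAF inhibition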
C2C12 statin: suppressors of statin myotoxicity in C2C12 myotubes, primary screen, cell-based, single point, plate reader. C2C12 myotubes + simvastatin, ATP luminescence, 48 h; scaled: DMSO 0, geranylgeraniol control 100. rescue of ATP level, % at 7.49 µM. 0.78% of 330,000 active;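 active = mean ATP rescue above about 67%, or every replicate alone reaching that limit, limit read from the data, passing the limit was not always enough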;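 note: myotubes were challenged with 10 µM simvastatin during compound exposure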
Of the large screens only hits and unclear results are named; the others gave an inactive call. Compounds with a hit are over-represented: about 3.3% of the library has one in this group of screens.

O=C(NCC[C@H]1CC[C@@H](NS(=O)(=O)c2cccc(F)c2)[C@H](CO)O1)C1CC1	none (no result: MITF act, GAA850 FXN act, Wnt bcat act)
Cc1cnc(NC(=O)COc2ccccc2)s1	Wnt bcat act 58.5 (no result: MITF act)
CCOc1ccc(C(=O)N2CCCC2)cc1OC	Wnt bcat act 34.0
COc1cc([N+](=O)[O-])ccc1N=Nc1c(N)[nH]n(-c2ccccc2)c1=O	none (no result: esBAF inh, C2C12 statin)
Cc1ccc(OCCN2CCOCC2)cc1C	none (no result: MITF act)
O=C(Nc1ccc(F)c(Cl)c1)c1nsc(Cl)c1Cl	esBAF inh 60
CO[C@H]1CN(C)C(=O)c2cc(NC(=O)NC(C)C)ccc2OC[C@H](C)N(Cc2cncnc2)C[C@@H]1C	none (no result: MITF act, GAA850 FXN act, Wnt bcat act)
O=c1c2ccccc2nc2sc(Nc3cccc(Cl)c3)nn12	esBAF inh 46.1
C[C@@H]1CN([C@@H](C)CO)C(=O)c2cccc(NC(=O)Nc3ccccc3)c2O[C@H]1CN(C)C(=O)Nc1ccc2c(c1)OCO2	esBAF inh 61 (no result: MITF act, GAA850 FXN act, Wnt bcat act)
CN1CCC(N(C)C(=S)Nc2ccc(F)cc2)CC1	none
O=C(C[C@@H]1C[C@@H]2c3cc(NC(=O)CC4CC4)ccc3O[C@@H]2[C@@H](CO)O1)NCc1ccccc1F	none (no result: MITF act, GAA850 FXN act, Wnt bcat act)
C[C@H]1CCCCO[C@@H](CN(C)S(=O)(=O)c2cn(C)cn2)[C@@H](C)CN([C@@H](C)CO)C(=O)c2cc(NS(=O)(=O)c3ccc(Cl)cc3)ccc2O1	none (no result: MITF act, GAA850 FXN act, Wnt bcat act, C2C12 statin)
Cc1nc2ncnn2c(N2CCN(C(c3ccccc3)c3ccccc3)CC2)c1C	C2C12 statin 79.1 (no result: Wnt bcat act)
